# Compounds with a hit are over-represented: about 1.3% of the library has one in this group of screens.
# Rin1-Abl PPI inh – human Rin1-Abl interaction inhibition; TR-FRET Rin1/Abl binding, biochemical; inhibition, % at 7.35 µM; 0.4% of 360,000 active; AID 588664; in the data active = inhibition above about 5%, passing the limit was not always enough
# eLon inh – inhibits E. coli Lon protease | P0A9M0 | inhibition, % at 7.94 µM | AID 602123 | 0.42% of 360,000 active | purified E. coli Lon protease, fluorescence polarization; in the data active = inhibition above about 13%, passing the limit was not always enough
# IDE cell inh – inhibitors of human insulin-degrading enzyme in cells; HEK cells, FAbetaB cleavage, fluorescence polarization; 0.41% of 320,000 active; inhibition, % at 5.59 µM; P14735; AID 434962;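 active = percent inhibition above the average of all tested compounds plus 3 SD, set per screening campaign, cut at about 16% in these data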;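 note: IDE supplied by intact live HEK cells; FP after avidin binding of uncleaved biotin substrate so inhibition keeps polarization high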
# IDE cell activ – activators of human insulin-degrading enzyme in cells; HEK cells, FAbeta-B cleavage, fluorescence polarization; 0% vehicle, 100% cell-free pure enzyme wells; 0.073% of 340,000 active; activation, % at 5.96 µM; AID 493087;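 active = activation above the mean of all tested compounds plus 3 SD, set per screening campaign, cut at about 17% in these data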
# PKA-R2B activ – PKA-R2B complex activation. P22694+P31323. PKA-R2B holoenzyme dissociation, Cy5-IP20 fluorescence polarization; R2B truncated from residue 108, S112A mutant; 0% DMSO only, 100% 113 µM cGMP. activation, % at 11.4 µM. 0.079% of 340,000 active;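 active = activation above a cutoff set at the mean over all compounds plus 3 SD, cut at about 18% in these data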;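 note: higher means more holoenzyme dissociation and a rise in polarization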
# PKA-R1A act – activators of PKA-R1A complex. P00514+P68181. PKA-R1A dissociation, Cy5-IP20 fluorescence polarization; scaled: DMSO 0%, 113 µM cGMP 100%. activation, % at 11.4 µM. 0.083% of 340,000 active. AID 504707;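 active = percent activation above the mean of all tested compounds plus 3 SD, cut at about 19% in these data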;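 note: higher means more PKAc released from R1A so a rise in polarization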
# Rin1 Abl conf – confirmation of inhibitors of human Rin1-Abl interaction; 49% of 1,300 active; shares compounds with Rin1-Abl PPI inh; inhibition, % at 7.35 µM; TR-FRET Rin1-Abl binding, purified proteins
# GFP quench-1 – quenches GFP fluorescence, counter-screen for Rin1-Abl inhibitors. 8.5% of 1,300 active. inhibitors/quenchers counterscreen. shares compounds with Rin1-Abl PPI inh. inhibition, % at 6.75 µM;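 note: ABL1-eGFP fusion protein alone without its partner RIN1-SBP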
# GFP quench DR – quenches GFP in dose response, Rin1-Abl counter-screen | shares compounds with Rin1-Abl PPI inh | GFP fluorescence interference/quenching counterscreen | IC50, µM | 230 tested, under 10 active | AID 602182; call rule not given here;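 note: ABL1-eGFP fusion protein alone without its RIN1 binding partner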
# GFP quench-2 – GFP quenching artifact for Rin1-Abl inhibitor hits | shares compounds with Rin1-Abl PPI inh | GFP fluorescence quenching counterscreen, biochemical | IC50, µM | 25 tested, under 10 active; call rule not given here
# Hits are given with their value; 0 = inactive; - = not tested or not shown. Cut-off read from the data, not from the text of the source, unless noted: active = inhibition above about 6.5%; inactive = the rest.
SMILES,Rin1-Abl PPI inh,eLon inh,IDE cell inh,IDE cell activ,PKA-R2B activ,PKA-R1A act,Rin1 Abl conf,GFP quench-1,others
C=C(C)Cn1c(C(C)NC(=O)CCC)nc2ccccc21 (stereo unspecified),8.6,0,0,0,0,0,0,0,
O=C(O)c1nccnc1C(=O)NCCc1c[nH]c2ccccc12,0,0,0,0,0,0,-,-,
CCN1/C(=C/c2ccc3cc(C)ccc3[n+]2CC)Sc2cc(C)c(C)cc21,0,0,-,0,0,0,-,-,
COc1cc2c(C(=O)N3CCN(c4ccccc4F)CC3)cn(C)c(=O)c2cc1OC,8.9,0,0,0,0,0,12,0,
O=C(CNC(=O)C1COc2ccccc2O1)N/N=C\c1ccc(Br)cc1 (stereo unspecified),0,0,0,0,0,0,-,-,
COc1ccccc1CN1C(=O)[C@@H]2C(CCC(N)=O)NC3(C(=O)Nc4c3ccc(Cl)c4C)[C@@H]2C1=O (stereo partly specified),0,0,0,0,0,0,-,-,
COc1ccccc1N(C(=O)c1snc(C(N)=O)c1N)C(C(=O)NCc1ccccc1)c1ccc(O)cc1 (stereo unspecified),22.4,0,-,0,0,0,22.5,0,GFP quench DR=0
C=CCn1c(SCC(=O)Nc2ccccc2OC)nc2c([nH]c3ccccc32)c1=O,0,0,0,0,0,0,-,-,
O=C(CC1SCCNC1=O)Nc1ccc(F)c(Cl)c1 (stereo unspecified),20.7,0,0,0,0,0,20.8,0,GFP quench DR=0
CCC(=O)Nc1cc2c(cc1C(=O)c1ccccc1)OCCO2,0,0,0,0,0,0,-,-,
CN1C(=O)c2cccc3c(Cl)ccc(c23)C1=O,0,0,0,0,0,0,-,-,
O=C(NCCCN1CCC(Cc2ccccc2)CC1)C1CC(=O)N(C2CCCC2)C1 (stereo unspecified),0,0,0,0,0,0,-,-,
CCCCNC(=O)C(=O)N/N=C/c1ccc(OCc2ccccc2)cc1,0,0,0,0,0,0,-,-,
CCOC(=O)C1CCN(Cc2oc(CO)cc(=O)c2O)CC1,14,0,0,0,0,0,0,0,
O=C1N(c2cccc(Cl)c2)C(c2ccc(Cl)cc2)N2CCCN12 (stereo unspecified),11,0,0,0,0,0,18,0,GFP quench DR=0
COc1ccc(C(C(=O)NCc2ccccc2)N(C(=O)c2snc(C(N)=O)c2N)C2CCCC2)cc1 (stereo unspecified),0,0,0,0,0,0,-,-,
CC1=NN(c2ccc(Cl)cc2)C(=O)C1,14,0,0,0,0,0,0,0,
O=c1cc(-c2ccc(O)c(O)c2)oc2cc(O)c(C3OC(CO)C(O)C(O)C3O)c(O)c12 (stereo unspecified),27,0,0,0,0,0,33,8.9,
Cc1ccc(-c2nnc(N3CCN(C(=O)c4cccs4)CC3)c3ccccc23)cc1,6.3,0,0,0,0,0,0,0,
Cc1cccc(OCC(=O)NCC(=O)N/N=C/c2cccs2)c1,0,0,0,0,0,0,-,-,
Cc1ccc(C(C[N+](=O)[O-])c2c(C)[nH]n(-c3ccccc3)c2=O)cc1 (stereo unspecified),6.0,0,0,0,0,0,0,0,
Cc1ccnc2nc(C(=O)NC3CCCc4ccccc43)nn12 (stereo unspecified),0,0,0,0,0,0,-,-,
O=C(Cc1ccc(NC(=O)C2CCN(C(=O)c3ccccc3)CC2)cc1)Nc1ccc(C(=O)N2CCOCC2)cc1,36,0,-,0,0,0,37,0,GFP quench DR=0;GFP quench-2=0
CC(=O)NS(=O)(=O)c1ccc(NS(=O)(=O)c2ccc(F)cc2)cc1,5.8,0,0,0,0,0,0,0,
Oc1ccc(-c2cn3c(n2)SCC3)cc1,0,0,0,0,0,0,-,-,
SMILES,Rin1-Abl PPI inh,eLon inh,IDE cell inh,IDE cell activ,PKA-R2B activ,PKA-R1A act,Rin1 Abl conf,GFP quench-1,others
CCN1CCN(Cc2oc(CO)cc(=O)c2O)CC1,5.0,0,0,0,0,0,0,0,
O=C(Cc1csc(N2CCOCC2)n1)N/N=C/c1ccc(O)c(O)c1O,30,0,-,0,0,0,28,9.0,
CCN(CC)CCSc1nc(O)c(C(C)C)c(=O)[nH]1,0,0,0,0,0,0,-,-,
O=C(NCCNC(=O)C1CC2CCC1C2)C1CC2CCC1C2 (stereo unspecified),0,0,0,0,0,0,-,-,
COc1ccc(OCc2nnc(SCC(=O)c3ccccc3)o2)cc1,0,0,0,0,0,0,-,-,
Cc1cccc(NC(=O)C(c2ccccc2Cl)N2CCOCC2)c1 (stereo unspecified),8.2,0,0,0,0,0,0,0,
CN1CCN(c2ccc(CNC(=O)C3Cc4c(-c5ccc(Cl)cc5)ccnc4O3)cc2)CC1 (stereo unspecified),15.2,0,-,-,-,-,9.5,0,
O=C(/C=C/c1cccnc1)c1cccc(O)c1,8.6,0,0,0,0,0,10.2,0,
O=C(c1c(O)c2ccccc2oc1=O)C1CCC1,0,0,0,0,0,0,-,-,
COc1cc(CN2CC(=O)N(c3ccc(C)c(C)c3)C2=S)cc(OC)c1OC,0,0,0,0,0,0,-,-,
Cc1ccccc1OCC(=O)NCCNC(=O)c1ccccn1,15,0,0,0,0,0,0,0,
Cc1ccc(CNC(=O)c2ccc3c(=O)c(O)c(-c4ccc(C)cc4)[nH]c3c2)cc1,0,0,0,0,0,0,-,-,
O=[N+]([O-])c1cc(CN2CCN(c3cccc(C(F)(F)F)c3)CC2)c2cccnc2c1O,-,-,0,-,-,-,-,-,
Cc1ccc(C)c(NC(=O)CCc2c(C)nn(-c3ccc(N4CCCCC4)nn3)c2C)c1,12.0,0,0,0,0,0,0,0,
c1ccc2[nH]c(SCc3cn4ccccc4n3)nc2c1,5.6,0,0,0,0,0,0,0,
Cc1ccc(Nc2nc3ccccc3s2)c(C)c1,6.9,0,0,0,0,0,0,0,
Cc1ccc(C)c(OCC(O)CN2CCN(CCN3C(=O)c4cccc5cccc(c45)C3=O)CC2)c1 (stereo unspecified),0,0,0,0,0,0,-,-,
COC(=O)c1c(NC(=O)C(C)C)sc2c1CCN(Cc1ccccc1)C2,0,0,0,0,0,0,-,-,
Cc1ccc(NC(=O)CCCCCNS(=O)(=O)c2ccc(C)cc2)cc1,0,0,0,0,0,0,-,-,
OCCCN=C1CCCc2c1[nH]c1ccc(Cl)cc21,0,0,0,0,0,0,-,-,
COc1ccc(N(C(=O)c2snc(C(N)=O)c2N)C(C(=O)NCc2ccccc2)c2ccc(F)cc2)c(OC)c1 (stereo unspecified),9.9,0,0,0,0,0,10.8,0,
CC1CCN(S(=O)(=O)c2cccc(-c3csc(-c4cccnc4)n3)c2)CC1,0,0,0,0,0,0,-,-,
CCCc1cc(=O)oc2cc3occ(C)c3cc12,0,0,0,0,0,0,-,-,

# Screens as filed in PubChem BioAssay.
